# Data as given in the OligoGym collection.
# Target: PRKX
# Test: pooled miR-30 sensor sort-seq; sequence = guide strand
# Settings: shRNA
# Also: reference of the scale not given here.
row,Sequence,sensor-assay potency score (higher = more potent)
1,TTCATGTTTCCTAATCGCCTTG,-0.603
2,TTAATGAGGTCTTTTACATGGA,-0.298
3,TTGGAGTGCAGGTACTCGATGG,-0.357
4,TCATGTTTCCTAATCGCCTTGT,0.781
5,TTGGCGAACCCAAAGTCCGTGA,-0.61
6,TTTCCTAATCGCCTTGTTCTGT,-0.676
7,TAGCTGAAGAGCTCGCCGCCCG,-0.771
8,TCGCCTTGTTCTGTCAACCACG,-0.962
9,TTCCTAATCGCCTTGTTCTGTC,-0.396
10,ATTGTGTACGTGTTGCTCCTGC,0.0637
11,TAATGAGGTCTTTTACATGGAA,-0.747
12,TTCTCTGGCTTCAAGTCCCTGT,-0.5

# Target: PRM2
# Test: as above
# Settings: shRNA
row,Sequence,sensor-assay potency score (higher = more potent)
1,TTTTTCTTAATTTCCAGCTGGG,0.485
2,TGCCTGTACACCTCGTGCGAGC,-1.54
3,TTGCGCCTTCTGCAGGAGCGAT,-1.7
4,TCGAGAGCAGTGTCTGCGCCTA,-0.978
5,TATAGTGAGACTGGCCATGGGT,-0.496
6,TAGACCTCGACGTGCTCCGGGC,-1
7,TTCGAGAGCAGTGTCTGCGCCT,-0.241
8,TTCTCTTAACTTCCAGCTGGGG,-0.773
9,TTGCTCTTGCCCATGCAACTGC,-0.57
10,TTGCCCATGCAACTGCTGCCTG,-0.795
11,TTTCTCTTAACTTCCAGCTGGG,0.205
12,TTCCTGGTTCTGCAGCCTCTGC,-1.75

# Target: PROC
# Test: as above
# Settings: shRNA
row,Sequence,sensor-assay potency score (higher = more potent)
1,TTCTCAGACACCATGTTGCTCA,0.141
2,ATGTTGCTCATGACCTCGCTGC,-0.588
3,TTTGGTGTAAACGCCGTAGTTG,-0.456
4,AAGTTGAGGACGAAGGTGCGGT,-0.189
5,ATTGAGGAAGCTCACCTCGCGC,-1.35
6,TGACTTTGGTGTAAACGCCGTA,-0.165
7,TTGCTCATGACCTCGCTGCACT,-0.963
8,TTGTCGGTGGTGCTCTTGCTGT,-1.32
9,TTTGCGGATCCGCAGCACCTGG,-1.65
10,TCGCTGCTGGAGAACACTGAGT,-1.33
11,TCATTGTCGGTGGTGCTCTTGC,-0.681
12,TTGGTGTAAACGCCGTAGTTGT,-1.16

# Target: PRODH2
# Test: as above
# Settings: shRNA
row,Sequence,sensor-assay potency score (higher = more potent)
1,TTGAAAATACGGTTCTCACGTT,-0.536
2,AATACATTTGAAAATACGGTTC,-0.869
3,TTAAAATTGGAAACGCTGTAGT,0.00998
